# Data taken from PubChem BioAssay AID686979 (National Center for Advancing Translational Sciences (NCATS), 2013).
# Out of some 420,000 compounds screened, about 50,000 (12%) were called active. Where a call stands in place of a potency, no number is given. Roughly 26% stayed inconclusive and do not appear here. Calls follow the shape of the dose curve; as a rule, active = well fitted inhibition curve with a large enough effect; inconclusive = small, poorly fitted or top-dose-only effect; inactive = flat fitted curve, though single readings scatter. For the sample, actives were picked, then their nearest neighbours and some compounds at random.
# Assay: qHTS for Inhibitors of human tyrosyl-DNA phosphodiesterase 1 (TDP1): qHTS in cells in presence of CPT; also: nearly all actives have a fitted effect of over 55% in size
# Conditions: chicken DT40 Tdp1-/-;hTDP1 cells + 20 nM CPT, ATP luminescence, 48 h; series mostly up to 46.2 µM
# Description: Human tyrosyl-DNA phosphodiesterase 1 (TDP1) is a novel repair gene, and we propose to use it as a new target for anticancer drug development. TDP1 is not an essential protein, but under treatment with topoisomerase I poison (camptothecin: CPT), TDP1 works as a critical factor for cell survival. To directly identify novel TDP1 inhibitors active in a cellular environment, we have knocked-out the Tdp1 gene in chicken DT40 cells (Tdp1-/-) and generated a complemented counterpart cells that contains a stable transfection of the human TDP1 gene (Tdp1-/-;hTDP1 cells). For the primary screen, Tdp1-/-;hTDP1 cells will be exposed to small molecules in the presence or absence of CPT, and their growth kinetics will be evaluated after 48 hours by measuring ATP activity. […] The hit compounds will then be evaluated in the presence or absence of CPT using Tdp1-/- cells. […] In tertiary assays, biochemical gel-based assays will be used to assess whether the hit compounds specifically target TDP1. To this end, we have screened this cell line against the MLSMR in two primary screens. In one screen we add CPT and in the other we screen in the absence of CPT; this AID represents the screen where CPT was present. NIH Chemical Genomics Center [NCGC] NIH Molecular Libraries Probe Centers Network [MLPCN] MLPCN Grant: MH095538 Assay Submitter (PI): Yves Pommier, NCI
# DT40-hTDP1 cells with 20 nM Camptothecin (add 20 microL of 1 mM CPT stock in 1 L of cell culture medium) were dispensed at 400 cells/5microL/well in tissue culture treated 1536-well white wall/solid bottom assay plates (Greiner Bio-One North America, NC, U.S.A.) using a Multidrop Combi 8 channel dispenser (Thermo Fisher, Waltham, MA, USA). 23 nL compounds and controls were transferred using the pin tool (Kalypsys, San Diego, CA, USA) to the assay plates. The assay plates were then incubated at 37 masculineC for a minimum 48 hr. Three microL of Cell Titer Glo solution was added to the plates and incubated at RT in dark for 30 min. Luminescence was read using ViewLux (Perkin Elmer) with 1 sec exposure slow speed, high gain and 2x binning.
# Potency is read from the fitted curve at half-maximal effect.
row,Structure (SMILES),Potency
1,CCc1ccc(-c2cc3c(=O)n(CC(=O)NCCCN4CCN(Cc5ccccc5)CC4)nc(C)n3n2)cc1,20.6 µM (active)
2,Cc1ccccc1NC(=O)NNC(=O)OC(C)(C)C,inactive
3,COc1cccc(NC(=O)c2ccccc2N(Cc2ccccc2)S(C)(=O)=O)c1,inactive
4,CC1CCCN(C(C(=O)Nc2ccc(C(C)C)cc2)c2ccc3c(c2)OCO3)C1 (stereo not drawn),18.4 µM (active)
5,CCOC(=O)C1CCN(c2ccc(C(=O)O)cc2[N+](=O)[O-])CC1,inactive
6,Brc1ccc(/C=N/N2CCN(C3c4ccccc4-c4ccccc43)CC2)s1,inactive
7,COc1ccc2oc(=O)c(C(=O)NCc3ccccn3)cc2c1,inactive
8,NC(=O)C1CCN(CC(O)CSc2ccc(F)cc2)CC1 (stereo not drawn),inactive
9,CC(C)(C)NC(=O)C(c1ccc(Cl)cc1)N(CCO)C(=O)c1snc(C(N)=O)c1N (stereo not drawn),13 µM (active)
10,CCc1ccc(OCC(O)CN2CCN(CCO)CC2)cc1 (stereo not drawn),inactive
11,Cc1ccccc1CNC(=O)C1CCCN(S(=O)(=O)N(C)c2ccc(F)cc2)C1 (stereo not drawn),23.1 µM (active)
12,CCCc1nnc(NC(=O)CCC(=O)NC2CC2)s1,inactive
13,CN1C(=O)CC(c2ccccc2)C1=O (stereo not drawn),inactive
14,O=C(Nc1ccn(Cc2ccccc2)n1)c1cccc(F)c1,inactive
15,COc1ccc2nc(N3C(=O)C(O)=C(C(=O)c4ccco4)C3c3ccco3)sc2c1 (stereo not drawn),inactive
16,COc1ccc(NS(=O)(=O)c2cc(NC(=O)c3ccc(S(=O)(=O)N(C)C)cc3)ccc2N2CCOCC2)cc1,inactive
17,CCn1c(O)c(N=NC(=O)c2cccc(S(=O)(=O)N3CCCCC3)c2)c2ccccc21,14.6 µM (active)
18,O=C1CCC[C@@H]2C[C@@]3(C[C@@H]4CCN1[C@H]24)Nc1ccccc1NC3=NCc1ccccc1,inactive
19,O=C(Nc1nnc(-c2ccc(Cl)cc2)o1)c1ccccc1Br,23.1 µM (active)
20,Cc1ccc(C(=O)N2CCCC(c3ccccc3)=N2)cc1,inactive
21,COC1[C@H](OC(N)=O)C(O)[C@H](Oc2ccc3c(O)c(NC(=O)c4ccc(O)c(CC=C(C)C)c4)c(=O)oc3c2C)OC1(C)C (stereo partly drawn),inactive
22,COC(=O)c1ccc(NC(=O)c2cc(S(=O)(=O)N3CCC(C)CC3)cn2C)cc1,inactive
23,CCCCCCCC(=O)OC(CN1CCCCCC1)CN1CCCC1=O (stereo not drawn),inactive
24,Cc1cc2c3ccccc3[nH]c(=O)n2n1,inactive
25,COc1ccc(CNS(=O)(=O)c2cc3c4c(c2)CCN4C(=O)CC3)cc1,inactive
26,COc1cc(/C=C2/C(=O)NN(c3cccc(Cl)c3)C2=O)cc(Br)c1O,inactive

row,Structure (SMILES),Potency
1,Clc1ccc(Nc2ccc3ccccc3n2)cc1,inactive
2,COC(=O)Cc1ccc(OCC(=O)Nc2ccc(OC(F)(F)F)cc2)cc1,inactive
3,CC(=O)N1CCN(CC(=O)Nc2ccc(SC(F)F)cc2)CC1,inactive
4,O=C(CN1CCN(S(=O)(=O)c2ccc(F)cc2)CC1)NC1CC1,inactive
5,FC(F)(F)c1nc(-c2ccccc2)ncc1-c1nnnn1-c1ccccc1,20.6 µM (active)
6,CCOc1ccc(NC(=O)c2ccc(NC(=O)C3CCCO3)cc2)cc1 (stereo not drawn),inactive
7,Cn1c(=N)n(CC(O)c2cccs2)c2ccccc21 (stereo not drawn),inactive
8,CO/N=C(\C(=O)N[C@@H]1C(=O)N2C(C(=O)O)=C(COC(C)=O)CS[C@H]12)c1csc(N)n1 (stereo in doubt),inactive
9,COc1cccc(CNc2nc(NCc3ccccc3OC)nc3ccsc23)c1,9.2 µM (active)
10,CCN(C(=O)COC(=O)CCC(=O)c1cccs1)C1CCCCC1,inactive
11,COc1cccc(OC)c1C(=O)NC(=S)Nc1ccc(N2CCOCC2)c(Cl)c1,inactive
12,CN(O)C(=S)c1ccccc1,0.13 µM (active)
13,COc1ccc(N2C(=O)CS(=O)(=O)C23C(=O)N(Cc2ccc(C)cc2)c2ccccc23)cc1Cl (stereo not drawn),inactive
14,Cc1ccc(S(=O)(=O)NCCSc2ccccc2)cc1[N+](=O)[O-],inactive
15,CCOC(=O)C1(C)CCCN(C(=O)c2ccc(N(C)C)cc2)C1 (stereo not drawn),inactive
16,CCCN(CCC)CC(O)COc1ccccc1C(=O)Nc1ccccc1 (stereo not drawn),inactive
17,O=C(Nc1ccn(Cc2ccccc2)n1)c1n[nH]c([N+](=O)[O-])c1Cl,inactive
18,CCCCN(C)CCNC(=O)C1CCCN(S(=O)(=O)c2cccc3nsnc23)C1 (stereo not drawn),inactive
19,Nc1nnnn1/N=C/c1cccc(Br)c1,inactive
20,COc1ccc(OC)c(-n2c(=S)[nH]c3cc(C(=O)N4CCCCC4)ccc3c2=O)c1,inactive
21,Cc1cc(C)c(C#N)c(SCC(=O)NN2CC(=O)N(c3ccccc3F)CC2=O)n1,inactive
22,COc1ccc(NC(=O)C(c2ccccc2)N2Cc3ccccc3C2=O)cc1 (stereo not drawn),inactive
23,COc1cc(N=Cc2c(O)[nH]c3ccccc23)cc(OC)c1OC,20.6 µM (active)
24,CC(=O)Nc1ccc(OC(=O)COc2ccc(Br)cc2)cc1,inactive
25,COc1ccc(-n2c(=O)c(C)nc3cnc(N4CCOCC4)nc32)cc1,inactive
26,COCCN(C(=O)C(C)N1C(=O)c2ccccc2C1=O)c1c(N)n(CC(C)C)c(=O)[nH]c1=O (stereo not drawn),inactive

row,Structure (SMILES),Potency
1,COc1ccc(NC(=O)CCNS(=O)(=O)c2ccc3c(c2)c(=O)n(C)c(=O)n3C)cc1OC,inactive
2,O=C(O)CCCC(=O)N1N=C(c2ccco2)CC1c1ccco1 (stereo not drawn),inactive
3,O=C(O)c1ccccc1Cc1ccc(F)c2ccccc12,inactive
4,CO/N=C(\C(=O)N[C@@H]1C(=O)N2C(C(=O)O)=CCS[C@H]12)c1csc(N)n1,inactive
5,CCOc1ccc(OCC)c(NS(=O)(=O)c2ccc3[nH]c(=O)ccc3c2)c1,inactive
6,COc1ccc(C(=O)NCC[N+](C)(C)C)cc1,inactive
7,COc1cc(-n2c(C)nc3cc(C(=O)NCc4ccco4)ccc32)cc(OC)c1OC,inactive
8,CC(=O)Nc1cc(-c2ccc(N3CCN(C)CC3)cc2)cn2c(-c3ccc(F)cc3)cnc12,5.17 µM (active)
9,Cc1ccc(O)c(NC(=O)CCS(=O)(=O)c2nc(-c3ccc4c(c3)OCO4)cc(C(F)(F)F)n2)c1,8.2 µM (active)
10,CCCN=C1N(C)C[C@@H]2[C@@H]3C(=O)N(Cc4ccccc4)C(=O)[C@@H]3[C@](C)(C(=O)OC)N12,inactive
11,COc1ccc2cc(C(=O)O)n(CC(=O)c3ccccc3)c2c1,inactive
12,CC1CCCN(S(=O)(=O)c2ccc3[nH]c(=O)cc(C(=O)NCCc4ccc(Cl)cc4)c3c2)C1 (stereo not drawn),inactive
13,CCOC(=O)N1CCN(C(=O)COC(=O)c2cccc(S(C)(=O)=O)c2)CC1,inactive
14,CC1=C(c2ccc(C)cc2)S(=O)(=O)NC1=NCCCN1CCN(c2cc(C)ccc2C)CC1,4.61 µM (active)
15,CSc1ncccc1C(=O)OCc1ccc(Br)cc1,inactive
16,COc1ccc(-n2c(O)c(C=NCC(c3ccco3)N3CCCC3)c3ccccc3c2=O)cc1OC (stereo not drawn),inactive
17,Cc1nn(Cc2ccccc2)c(C)c1NS(=O)(=O)c1ccccc1,inactive
18,O=C(CN1CCN(S(=O)(=O)c2ccc(Cl)s2)CC1)N1CCCCC1,inactive
19,O=S1(=O)CCOC[C@H](CC2CCCCC2)N1Cc1ccc(F)cc1,2.51 µM (active)
20,CCOC(=O)c1c(NC(=O)c2ccc(Br)o2)sc2c1CCCC2,inactive
21,Cn1c(SCC(=O)c2ccccc2)ncc(C(=O)Nc2ccc(F)cc2)c1=O,inactive
22,CCn1c(SCC(=O)Nc2ccc3c(c2)OCCO3)nnc1C(C)C,inactive
23,Cc1ccc(S(=O)(=O)N(Cc2cc3ccccc3[nH]c2=O)CC2CCCO2)cc1 (stereo not drawn),inactive
24,CCN1CCN(CCCNC(=O)c2ccc3c(c2)sc2nc(-c4ccc(OC)cc4)cn23)CC1,0.92 µM (active)
25,CN(C)Cc1c(O)ccc2c(=O)c(-c3ccccc3Cl)coc12,inactive
26,CCC1CCC2(CC1)NC(=O)N(CC(=O)Nc1ccc(OC)cc1)C2=O (stereo not drawn),inactive

row,Structure (SMILES),Potency
1,CC1CCCN(C(=O)Cn2c(=O)oc3cc(S(=O)(=O)N4CCCCC4C)ccc32)C1 (stereo not drawn),inactive
2,COc1ccccc1-c1n[nH]nc1C1=CC(=O)CC(C)(C)C1,inactive
3,Cc1ccc2c(c1)N(CC(=O)N1CCOCC1)C(=O)CO2,inactive
4,Cc1c(-c2cccc(NC(=O)C(C)(C)C)c2)nc2ncccn12,inactive
5,O=C(Nc1cccc(NC(=O)c2ccccc2[N+](=O)[O-])c1)c1ccccc1Cl,inactive
6,COc1ccc(NC(=O)/C(C#N)=C\c2cc(OC)c(OCc3ccc(C(=O)O)cc3)cc2Br)cc1,inactive
7,CC(C)NS(=O)(=O)c1ccc(CCC(=O)N2CCOCC2)cc1,inactive
8,CC1CCCCN1C(=S)NCc1ccccc1 (stereo not drawn),inactive
9,C(#CCN1CCOCC1)CCCN1CCOCC1,inactive
10,COc1cc(/C=C/C(=O)OCC(=O)NCCCc2ccccc2)ccc1O,inactive
11,O=c1oc2ccccc2c(=O)c2ccccc12,inactive
12,COc1ccc(NC(=O)CCn2ccnc2)c(OC)c1,inactive
13,CCC(=O)c1ccc(OCC(=O)Nc2ccc(N3CCCCC3)cc2)cc1,inactive
14,CCN(Cc1ccccc1)C(=O)CCS(=O)(=O)c1ccc2c(c1)oc(=O)n2C,inactive
15,COc1cccc(C(=O)NC2(C(F)(F)F)C(=O)Nc3c2c(=O)[nH]c(=O)n3-c2ccc(C)cc2)c1 (stereo not drawn),25.9 µM (active)
16,COC(=O)c1cc(-c2cccs2)nc2ccccc12,inactive
17,COc1cccc2sc(N(CCCN(C)C)C(=O)C(c3ccccc3)c3ccccc3)nc12,20.6 µM (active)
18,CCCCOc1ccc(C(=O)NN2CCN(C)CC2)cc1,inactive
19,O=C(NCCCO)/C(=C\C=C\c1ccccc1)NC(=O)c1ccccc1Cl,inactive
20,CCc1ccc(S(=O)(=O)NCC(O)COc2ccc(OC)cc2)cc1 (stereo not drawn),inactive
21,CN(C)CCCNC(=O)c1ccc2[nH]c3ccccc3c2c1,inactive
22,O=C(c1ccco1)n1nc(-c2ccc(Cl)cc2)nc1NCc1ccccc1,18.4 µM (active)
23,Cc1ccc(-c2ccc(=O)n(CC(=O)NCCCN3CCCCC3)n2)cc1,inactive
24,O=C(Nc1ccc([N+](=O)[O-])cc1)C1(c2ccccc2)CCOCC1,inactive
25,COc1ccc(Br)cc1S(=O)(=O)N1CCN=C1C,inactive
